Reference: PubChem BioAssay (NCI)
Compounds without any hit were thinned out: in the full panel of roughly 83,000, 20% have a hit.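 Method: cells in 96-well plates; compound added at one concentration; 48 h incubation; percent growth measured; values under 10 scored active.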 Active and inactive are the calls of the source.

Each molecule was assayed on HL-60(TB) leukemia (assay: NCI-60 one-dose screen, 48 h (100 = growth as untreated, 0 = no growth, -100 = all killed)). Details: 10 µM unless noted.

| Compound | growth |
| --- | --- |
| O=C(Nc1ccc(-c2nc(-c3cccc(O)c3)c(-c3ccnc(Br)c3)[nH]2)cc1)c1ccccc1 | -53.1% (active) |
| Oc1[nH]c2ccc(Cl)cc2c1N=Nc1nc(N=Nc2c(O)[nH]c3ccc(Cl)cc23)nc(N2CCCCC2)n1 | 71.5% (inactive) |
| O=C1CSC(c2cn(-c3ccccc3)nc2-c2ccc(Cl)cc2)N1c1ccccc1 (stereo not drawn) | 117% (inactive) |
| O=C1[C@@H]2Cc3c([nH]c4ccccc34)[C@@H](c3ccc(Cl)cc3)N2C(=O)CN1C1CCN(Cc2c(F)cccc2F)CC1 | 0.352% (active) |
| O=C(c1ccc(O)cc1)[C@@H]1CN[C@@]2(C(=O)Nc3ccccc32)[C@H]1c1ccc(F)cc1 | 95.4% (inactive) |
| Cn1cc(-c2nn3cc(-c4ccncc4)nc3s2)c2cc(F)ccc21 | -1.16% (active) |
| Cc1ccc(-c2cc3nc(C(Cl)Cl)nc(-c4cccs4)n3n2)cc1 | 23.9% (inactive) |
| OC1CCc2c(-c3ccc4ncnc(N5CCc6cc(F)c(Cl)cc65)c4c3)cncc21 (stereo not drawn) | 34.3% (inactive) |
| CC(=O)c1ccc(NC(=O)COc2ccc(C3SCC(=O)N3c3ccc(Br)cc3)cc2)cc1 (stereo not drawn) | 96.7% (inactive) |
| CCNCc1c(-c2cccc(OC(F)(F)F)c2)[nH]c2ccc(N3CCCC3)cc2c1=O | -8.31% (active) |
| COc1ccc([C@@H]2c3[nH]c4ccccc4c3C[C@H]3C(=O)N(C4CCN(CC5CCCCC5)CC4)CC(=O)N23)c(OC)c1 | 47.7% (inactive) |
| COc1ccc(OC)c(NC2=C(Cl)C(=O)C(C)=C(C)C2=O)c1 | 74% (inactive) |
| Cc1sc2nc(NCc3ccccc3Cl)[nH]c(=O)c2c1C | 75.1% (inactive) |
